Common to all, as to assay: qHTS profiling for inhibitors of Plasmodium falciparum proliferation (AID 504749); also: nearly all actives have a fitted effect of over 60% in size
Holding throughout (settings): P. falciparum in erythrocytes, SYBR Green DNA, 72 h; series mostly up to 28.7 µM

Assay [1] concerns N140. Put shortly:
(§1)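 Fluorescence of SYBR Green-bound parasite DNA, read at 485/535 nm, served as the growth measure. Infected erythrocytes were cultured with compound 72 h; artemisinin (0.29 uM) and DMSO wells defined the normalization range.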

In assay [2] the test system is P93_24. Put shortly:
as §1

Assay [3] deals with P94_40. Put shortly: as §1
Assay [4] concerns PAD. Put shortly: as §1
Assay [5] concerns PC15. Put shortly:
as §1

The test system of assay [6] is PC26. The essentials:
as §1

The subject of assay [7] is PC49. The essentials: as §1
The subject of assay [8] is SC27B. Put shortly: as §1
The subject of assay [9] is TAB109. Put shortly:
as §1

Assay [10] relates to TAB113. Put shortly: as §1

Structures are written as SMILES. Inconclusive results are not listed. The source made the active and inactive calls. Calls follow the shape of the dose curve; as a rule, active = well fitted inhibition curve with a large enough effect; inconclusive = small, poorly fitted or top-dose-only effect; inactive = flat fitted curve, though single readings scatter. Where a SMILES comes first, the peptide text is derived from it. [ ]: non-standard residue; d: D form. pGlu = O=C1CC[C@@H](C(=O)O)N1; Thz = O=C(O)[C@@H]1CSCN1
Potency is read from the fitted curve at half-maximal effect.

Consider `CCCCCCOc1ccccc1C(N)=O`, for which the Potency result in assay [1], in assay [2], in assay [3], in assay [4], in [5] and in [6] was “inactive” each time. Moreover, the Potency result in assay [7], in [8], in assay [9] and in [10] was “inactive” throughout.

Consider `O=C(OCc1ccccc1)c1ccccc1`, for which the Potency result in [1], in [2], in assay [3], in assay [4], in assay [5] and in assay [6] was “inactive” in each case. The Potency result in assay [7], in assay [8], in assay [9] and in [10] was “inactive” each time.

For the compound `CCCCCCCCCCCCCCCC(=O)OC(C)C`, the Potency result in [1], in [2], in assay [3], in [4], in assay [5] and in assay [6] was “inactive” each time. For the same compound, the Potency result in assay [7], in assay [8], in assay [9] and in [10] was “inactive” in each case.

With `O=C1CC[C@@H](C(=O)N2CSC[C@H]2C(=O)O)N1` ([pGlu]-[Thz]-OH), the Potency result in [1], in assay [2], in assay [3], in [4], in assay [5] and in assay [6] was “inactive” throughout. Further, the Potency entry in assay [7], in assay [8], in assay [9] and in assay [10] was “inactive” each time.

Regarding `O=C(O)Cc1ccc(-c2ccccc2)cc1`, the Potency result in assay [1], in [2], in assay [3], in [4], in [5] and in [6] was “inactive” throughout. Moreover, the Potency entry in assay [7], in [8], in [9] and in [10] was “inactive” throughout.

Consider `Nc1c(CC(=O)O)cccc1C(=O)c1ccc(Br)cc1`, for which the Potency result in assay [1], in assay [2], in [3], in [4], in assay [5] and in assay [6] was “inactive” each time. In addition, the Potency result in [7], in assay [8], in assay [9] and in assay [10] was “inactive” in each case.

For `C=C(Nc1ccc(OCC)cc1)Nc1ccc(OCC)cc1`, the Potency result in assay [1], in [2], in assay [3], in assay [4], in assay [5] and in assay [6] was “inactive” in each case. The Potency result in [7], in assay [8], in [9] and in assay [10] was “inactive” in each case.

With `Cc1ccc(O)c(-n2nc3ccccc3n2)c1`, the Potency result in assay [1], in assay [2], in [3], in [4], in assay [5] and in [6] was “inactive” each time. The Potency entry in assay [7], in assay [8], in assay [9] and in assay [10] was “inactive” throughout.

`O=C(O)/C=C/C(O)c1ccc(Cl)cc1` (stereo not given): the Potency result in [1], in [2], in assay [3], in assay [4], in assay [5] and in assay [6] was “inactive” each time. Further, the Potency entry in [7], in assay [8], in assay [9] and in assay [10] was “inactive” throughout.

As to `Cc1[nH]cnc1CN1CCc2c(c3ccccc3n2C)C1=O`, the Potency result in assay [1], in assay [2], in assay [3], in assay [4], in assay [5] and in assay [6] was “inactive” each time. For the same compound, the Potency entry in assay [7], in assay [8], in [9] and in assay [10] was “inactive” each time.

Turning to `COc1cc(CNC(=O)CCCC/C=C/C(C)C)ccc1O`, the Potency entry in [1], in [2], in [3], in assay [4], in [5] and in assay [6] was “inactive” each time. Also, the Potency entry in assay [7], in assay [8], in assay [9] and in assay [10] was “inactive” throughout.

Consider `COc1cc2c3cc1Oc1cc(ccc1O)C[C@@H]1c4c(cc(OC)c(O)c4Oc4ccc(cc4)C[C@@H]3N(C)CC2)CC[N+]1(C)C`, for which the Potency entry in [1], in [2], in [3], in assay [4], in [5] and in assay [6] was “inactive” each time. Also, the Potency entry in assay [7], in assay [8], in [9] and in assay [10] was “inactive” throughout.

With `[O-][n+]1ccccc1SSc1cccc[n+]1[O-]`, the Potency was 708 nM (active) in assay [1]; 1000 nM (active) in assay [2]; 794 nM (active) in assay [3]; 891 nM (active) in assay [4]; 2240 nM (active) in assay [5]; 1510 nM (active) in [6]. In addition, the Potency in [7] is 1410 nM (active); in [8], 891 nM (active); in assay [9], 891 nM (active); in assay [10], 891 nM (active).

Regarding `CC1(C)S[C@@H]2[C@H](NC(=O)[C@H](NC(=O)N3CCN(S(C)(=O)=O)C3=O)c3ccccc3)C(=O)N2[C@H]1C(=O)O`, the Potency result in [1], in assay [2], in [3], in [4], in assay [5] and in assay [6] was “inactive” each time. The Potency entry in assay [7], in assay [8], in [9] and in assay [10] was “inactive” throughout.

Take `CCC1C(=O)OCC1Cc1cncn1C` (stereo not given): the Potency entry in [1], in assay [2], in assay [3], in [4], in assay [5] and in assay [6] was “inactive” in each case. The Potency entry in assay [7], in [8], in [9] and in assay [10] was “inactive” each time.

As for `Cc1c(Nc2ncccc2C(=O)O)cccc1C(F)(F)F`, the Potency result in [1], in assay [2], in assay [3], in assay [4], in [5] and in assay [6] was “inactive” each time. For the same compound, the Potency entry in assay [7], in [8], in assay [9] and in assay [10] was “inactive” each time.

`CCCOC(=O)c1ccc(O)cc1`: the Potency result in assay [1], in assay [2], in assay [3], in assay [4], in [5] and in assay [6] was “inactive” in each case. The Potency result in assay [7], in assay [8], in assay [9] and in assay [10] was “inactive” in each case.

As to `O=C(/C=C/c1ccccc1)NCCO`, the Potency result in assay [1], in [2], in [3], in assay [4], in assay [5] and in assay [6] was “inactive” each time. In addition, the Potency result in [7], in assay [8], in [9] and in [10] was “inactive” throughout.

Take `C=CC(N)CCC(=O)O` (stereo not given): the Potency entry in assay [1], in [2], in assay [3], in assay [4], in [5] and in [6] was “inactive” throughout. Besides, the Potency result in assay [7], in [8], in assay [9] and in assay [10] was “inactive” in each case.

Regarding `CCCCCC[C@@H](O)C/C=C\CCCCCCCC(=O)O`, the Potency result in [1], in [2], in [3], in assay [4], in assay [5] and in assay [6] was “inactive” throughout. Moreover, the Potency entry in [7], in assay [8], in [9] and in assay [10] was “inactive” in each case.

These data come from PubChem BioAssay (NCATS).
